GBA enhancer = increases beta-glucosidase activity in Gaucher fibroblasts; L444P Gaucher fibroblasts, 4-MU-glucoside fluorescence, 3 days; activation, % at 10 µM; hit rate 0.44% among 30,000; in the data active = activation above about 65%
Target sequence (P04062 whole entry L483P): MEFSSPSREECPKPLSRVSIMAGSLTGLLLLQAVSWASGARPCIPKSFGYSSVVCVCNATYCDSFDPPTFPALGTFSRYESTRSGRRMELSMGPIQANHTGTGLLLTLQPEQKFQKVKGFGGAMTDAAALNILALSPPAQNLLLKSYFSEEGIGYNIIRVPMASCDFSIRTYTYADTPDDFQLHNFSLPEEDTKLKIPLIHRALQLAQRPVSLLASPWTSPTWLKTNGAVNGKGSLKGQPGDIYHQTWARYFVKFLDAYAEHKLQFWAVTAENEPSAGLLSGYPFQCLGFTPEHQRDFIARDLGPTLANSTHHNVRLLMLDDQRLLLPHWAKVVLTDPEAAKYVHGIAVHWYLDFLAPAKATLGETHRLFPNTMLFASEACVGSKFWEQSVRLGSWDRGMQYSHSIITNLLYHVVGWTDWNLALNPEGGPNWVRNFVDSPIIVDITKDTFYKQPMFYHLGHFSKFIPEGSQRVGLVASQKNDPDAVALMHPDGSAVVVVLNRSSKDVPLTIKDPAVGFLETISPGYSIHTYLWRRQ
Each line names hits and unclear results; the compound was inactive in the other large screens. The full list was thinned out, with hits kept by preference.

Cc1cccc(CN2CCN(CC(=O)O)C2=O)c1	none
CCOC(=O)SC1=N/C(=C\c2ccc(N(C)C)cc2)C(=O)S1	none
Cc1cc(=O)oc2cc3c(cc12)OCCN3	none
C=CCNC(=O)CCCCC(=O)NCC=C	none
Cc1cc(C)cc(N2CCN(C(=O)N3CCOCC3)CC2)c1	GBA enhancer 72
Cc1ccc2[nH]c(C)c(CN(C)C3CCN(C)CC3)c(=O)c2c1	none
Cc1ccc(OCCCC(=O)Nc2ccc(S(=O)(=O)Nc3cc(C)on3)cc2)cc1	none
CCOC(=O)N1CCN(C(=O)c2ccc(Cn3c(=S)[nH]c4cc5c(cc4c3=O)OCO5)cc2)CC1	none
COC(=O)Cn1cnc2c(C#N)c3n(c2c1=O)CCCCC3	none
COC(=O)c1cn(NC(=O)c2ccncc2)c(=O)c2ccccc12	GBA enhancer 74
O=C(CCCn1c(=S)[nH]c2cc3c(cc2c1=O)OCO3)N1CCN(c2ncccn2)CC1	GBA enhancer 79
COCCCn1c(SCC(=O)OC2CCCCC2)nnc1-c1ccco1	GBA enhancer 66
Cc1cccc(N2CCN(C(=O)COc3cc(=O)n(C)c4ccccc34)CC2C)c1 (stereo not drawn)	none
CC1=C(C(=O)N(C)C)C(c2cccc(Cl)c2)NC(=O)N1 (stereo not drawn)	none
CCCCN(CC)CCCNC(=O)c1cc2cc3ccc(OC)cc3nc2o1	GBA enhancer 123
C=CCNC(=O)CCCOc1cc(C)ccc1C	GBA enhancer 68
Cc1cccc(-n2c(C)nc3c(cnn3-c3ccc(F)cc3)c2=O)c1	none
COc1ccc(-n2nnc3c(SCC(=O)NCC4CCCO4)ncnc32)cc1 (stereo not drawn)	none
CC(=O)N1C(C(=O)O)CSC1c1cccc(C)c1 (stereo not drawn)	GBA enhancer 122
COc1ccc2cc3cc(C(=O)NCCc4ccc(OC)c(OC)c4)oc3nc2c1	none
Cc1cccc(-n2ncc3c(N4CCN(c5nc(C)cc(C)n5)CC4)ncnc32)c1	none
CC(=O)Nc1cccc(OCC(O)Cn2cnc3ccccc32)c1 (stereo not drawn)	none
CCOC(=O)C1C(=O)CC(C)(O)C(C(=O)OCC)C1c1ccccc1OC (stereo not drawn)	none
O=C(N1CCOCC1)N1CCN(c2ccccn2)CC1	none
CC1CN(S(=O)(=O)c2ccc(NC(=O)CCN3C(=O)c4ccccc4C3=O)cc2)CC(C)O1 (stereo not drawn)	none
COc1ccc(Cl)cc1C(=O)Nn1cnc2ccccc2c1=O	none
Cn1cnnc1SCCn1c(N2CCCCC2)nc2c1c(=O)[nH]c(=O)n2C	none
Cc1ccc(C)c(-n2c(CNc3ccc(F)cc3)nnc2SCC(N)=O)c1	none
Cc1cc(C)nc(N2CCN(c3nc(C)nc4c3oc3ccccc34)CC2)n1	none
O=C(NCc1n[nH]c(=S)n1-c1ccccc1)c1ccco1	none
Cc1cc(=O)oc2cc3c(cc12)OCCO3	none
CCOC(=O)c1nn(-c2ccccc2)c(=O)c(C#N)c1C	none
CCOC(=O)N1CCN(C(=O)c2ccc3c(=O)n(Cc4ccccc4)c(=S)[nH]c3c2)CC1	GBA enhancer 69
CCOC(=O)N1CCN(C(=O)c2ccc3c(=O)n(Cc4ccc(OC)cc4)c(=S)[nH]c3c2)CC1	none
Cc1nnc(SCC(=O)NC(C)(C)C)n1CCc1ccccc1	none
Cc1cc2ccccc2c(=O)n1CC(=O)N1CCN(c2cccc(Cl)c2)CC1	none
O=C1Nc2ccccc2C(O)(C(=O)NCc2ccco2)N1c1ccc(Cl)c(Cl)c1 (stereo not drawn)	none
Cc1cc2ccccc2c(=O)n1CC(=O)NCC(=O)N1CCN(c2ccccc2)CC1	GBA enhancer 75
CC1CC(C)CN(S(=O)(=O)c2ccc(C(=O)N3CCN(c4ccccc4)CC3)cc2)C1 (stereo not drawn)	none
Cc1sc2nc3c(C(=O)N4CCN(c5ncccn5)CC4)cccn3c(=O)c2c1C	none
CCCN(CCC)CCCNC(=O)c1cc2cc3ccc(OC)cc3nc2o1	none
c1ccc2c(c1)ncn2CCn1cnc2ccccc21	none
CCOC(=O)c1oc2c(C)c(O)ccc2c(=O)c1-c1nncn1-c1ccccc1	GBA enhancer 84
Cc1oc(-c2ccc(Cl)cc2)nc1CSCC(=O)NCCCN1CCOCC1	none
Cn1nnnc1SCC(=O)N1CCN(c2cccc(Cl)c2)CC1	none
COc1cccc(N2CCN(C(=O)CCn3c(=S)[nH]c4cc5c(cc4c3=O)OCO5)CC2)c1	none
O=S(=O)(NC1CC1)c1cccc(S(=O)(=O)N2CCCC2)c1	none
S=c1[nH]nc(Cc2ccccc2)n1Cc1ccco1	GBA enhancer 101
Cc1cccc(C(=O)Nc2ccccc2C(=O)OCc2c(C)noc2C)c1	none
CN(CC(=O)Nc1ccc(F)c(F)c1)S(=O)(=O)c1cccc2nsnc12	GBA enhancer 121
Cc1ccc(C)n1-c1ccc(N2CCOCC2)cc1	none
CCOC(=O)c1nnc(-c2ccccc2)o1	none
Cc1cc2c(C)cc(=O)oc2c2c1NCCC2	GBA enhancer 76
Cc1cc(NS(=O)(=O)c2ccc(NC(=O)CCN3C(=O)c4ccccc4C3=O)cc2)no1	GBA enhancer 93
CCOCCCNC(=O)c1cn(C)c(=O)c2cc(OC)c(OC)cc12	none
COc1cccc(-n2nnc3c(=O)n(Cc4ccccc4Cl)cnc32)c1	none
O=S(=O)(NC1c2cccc3cccc(c23)C1N1CCNCC1)c1ccccc1 (stereo not drawn)	GBA enhancer 74
Cc1ccc(CNn2cnnc2SCC(=O)NC(C)(C)C)cc1	none
Cc1ccccc1NC(=O)CCC(=O)OCCCC(F)(F)C(F)(F)F	none
COc1ccc2cc3cc(C(=O)NCCCN4CCOCC4)oc3nc2c1	none
COc1cccc(-c2n[nH]c(=S)n2Cc2ccco2)c1OC	none
COc1ccc(S(=O)(=O)N2CCC(C(=O)NCc3ccccn3)CC2)cc1Cl	none
CCCCN(CCCC)CCNC(=O)Cc1nc2c(c(=O)[nH]c(=O)n2C)n1C	none
N#Cc1c2n(c3c(=O)n(Cc4ccccc4Cl)cnc13)CCCCC2	GBA enhancer 68
COc1ccc2cc3cc(C(=O)NCCN4CCN(Cc5ccccc5)CC4)oc3nc2c1	none
Cc1cc(NC(=O)CSc2nc(-c3ccccc3)c(C#N)c(=O)[nH]2)no1	none
O=C(CCCn1c(=S)[nH]c2cc3c(cc2c1=O)OCO3)N1CCN(c2ccc(F)cc2)CC1	none
CCN1CCN(CCCNC(=O)c2cc3cc4ccc(OC)cc4nc3o2)CC1	GBA enhancer 94
Cc1cc(C)n(CCc2nc3c4ccccc4nc(SCc4ccc(C#N)cc4)n3n2)n1	none
Cc1nnc(NCCc2ccccc2)n(N)c1=O	none
COCCCn1c(SCC(=O)N2CCCCC2C)nnc1-c1ccco1 (stereo not drawn)	none
O=C(O)CCc1cc(I)c(Oc2ccc(O)c(I)c2)c(I)c1	none
Cc1ccc(NC(=O)CN(C)S(=O)(=O)c2cccc3nsnc23)cc1C	none
COCCOC(=O)C1=C(C)N=C2SCCC(=O)N2C1c1cc(Br)ccc1OC (stereo not drawn)	none
c1ccc(-c2nc3c4ccccc4nc(N4CCN(c5ccccn5)CC4)n3n2)cc1	none
CC(C)CCn1c(CN2CCN(c3cccc(Cl)c3)CC2)nc2c1c(=O)n(C)c(=O)n2C	none
CCOc1ncccc1C(=O)OCc1nnc(-c2ccccc2)o1	none
O=C(CCCCCN1C(=O)c2ccccc2C1=O)NCc1ccccn1	none
Cc1ccc(OCC(=O)Nc2cccc(-c3nnc(-c4ccccc4)o3)c2)cc1	none
COc1ccccc1NC(=O)C1=C(C)Nc2nnnn2C1c1ccncc1 (stereo not drawn)	none
COc1cc(OC)nc(NC(=O)CSc2nc3ccccc3[nH]2)n1	none
Cc1ccc(S(=O)(=O)N2CCCCC2)cc1C(=O)Nc1ncn[nH]1	none
Cc1nc(SCC(C)C)[nH]c(=O)c1Cc1ccccc1	none

Compound activity from PubChem BioAssay.
